Test results: PubChem BioAssay (Tox21)
Results filed as inconclusive are left out. The source made the active and inactive calls. Unless noted, the call rests on the fitted dose curve; in most records, active means well fitted curve in the direction sought with a large enough effect in the repeat runs; inconclusive means weak or mixed curves; inactive means no such curve, though single readings can be large; an effect the other way counts as inactive or inconclusive.

What was measured:
[1] = qHTS assay to identify small molecule agonists of the RXR signaling pathway - cell viability counter screen (AID 1159529); further: nearly all actives have a fitted effect of over 50% in size
Method in brief: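 Tox21 10K compounds were tested for cytotoxicity against GeneBLAzer RXR-alpha HEK 293T cells grown in 2% charcoal-stripped FBS. Exposure lasted 16 hr at 37 C, 5% CO2; viability read by CellTiter-Glo luminescence.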

[2] = qHTS assay to identify small molecule antagonists of the retinoid acid receptor (RAR) signaling pathway - cell viability counter screen (AID 1159551); further: nearly all actives have a fitted effect of over 35% in size
Method in brief: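 C3RL4 RARE-luciferase cells, 1,000/well, incubated overnight, then dosed with compound plus 1 uM retinol (final). After 6 hr at 37 C, viability read by CellTiter-Glo ATP luminescence following 30 min at room temperature.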

[3] = qHTS assay to identify small molecule antagonists of the retinoic acid receptor (RAR) signaling pathway (AID 1159552; further: nearly all actives have a fitted effect of over 50% in size)
Method in brief: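 Overnight-plated C3RL4 reporter cells get compound, then retinol to 1 uM final; plates sit 6 hr at 37 C, 5% CO2. A luciferase reagent is added and light output recorded after 30 min at room temperature.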

[4] = qHTS assay to identify small molecule agonists of the retinoic acid receptor (RAR) signaling pathway (AID 1159553); conditions: C3RL4 RARE luciferase reporter, agonist, 6 h; activation: at 73.3 µM (top of the series)
Method in brief: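 C3RL4 RARE-luciferase cells were seeded at 1,000/well and grown overnight at 37 C, then exposed to compounds for 6 hr at 37 C, 5% CO2. Luciferase reagent was added and luminescence was read after 30 min at room temperature.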

[5] = qHTS assay to identify small molecule antagonists of the estrogen related receptor (ERR) signaling pathway from Tox21 library - cell viability counter screen (AID 1224834); further: nearly all actives have a fitted effect of over 30% in size
Method in brief: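 ERR reporter cells, 2,000 per well, rested 6 h, then exposed to compound in DMSO for 17.5 hours at 37 C. Viability read as fluorescence after 30 min with CellTiter-Fluor.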

[6] = target: Luciferin 4-monooxygenase (Photinus pyralis) (UniProt P08659); experiment: qHTS assay to identify small molecule inhibitors of firefly luciferase (AID 1224835); further: nearly all actives have a fitted effect of over 25% in size
Chain of Luciferin 4-monooxygenase (Photinus pyralis) (P08659 whole entry, looked up): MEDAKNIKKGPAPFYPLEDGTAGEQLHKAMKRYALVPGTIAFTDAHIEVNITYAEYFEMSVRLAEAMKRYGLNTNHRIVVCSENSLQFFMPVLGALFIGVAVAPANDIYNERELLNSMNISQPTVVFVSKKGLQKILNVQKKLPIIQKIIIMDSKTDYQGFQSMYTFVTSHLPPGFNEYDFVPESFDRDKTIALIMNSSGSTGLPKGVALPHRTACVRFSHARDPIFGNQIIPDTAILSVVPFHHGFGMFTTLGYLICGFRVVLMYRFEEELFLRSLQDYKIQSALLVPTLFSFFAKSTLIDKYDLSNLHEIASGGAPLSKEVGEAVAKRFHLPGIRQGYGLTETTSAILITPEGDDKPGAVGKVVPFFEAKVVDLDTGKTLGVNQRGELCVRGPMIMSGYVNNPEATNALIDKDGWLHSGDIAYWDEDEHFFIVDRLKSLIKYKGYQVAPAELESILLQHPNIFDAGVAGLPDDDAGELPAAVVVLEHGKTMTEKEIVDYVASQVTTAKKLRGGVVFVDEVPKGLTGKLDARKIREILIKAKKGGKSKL
Method in brief: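 Quantitative HTS format; KM concentrations of both substrates. Purified P. pyralis FLuc activity quantified from luminescence images.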

[7] = qHTS assay to identify small molecule agonists of the constitutive androstane receptor (CAR) signaling pathway - cell viability counter screen (AID 1224836); further: nearly all actives have a fitted effect of over 45% in size
Method in brief: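 Fluorescence from CellTiter-Fluor indicates live cells after 23 h exposure. The human hepatoma line expresses hCAR and a CYP2B6-2.2kb reporter. Incubation medium contains 0.75 uM PK11195 (final).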

[8] = qHTS assay to identify small molecule antagonists of the constitutive androstane receptor (CAR) signaling pathway - cell viability counter screen (AID 1224837); further: nearly all actives have a fitted effect of over 45% in size
Method in brief: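 HepG2 cells stably carrying hCAR and CYP2B6-2.2kb reporter, stimulated with 50 nM CITCO and compounds at 15 concentrations for 23 h at 37 C. Viability measured by CellTiter-Fluor fluorescence.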

[9] = target: Nuclear receptor subfamily 1 group I member 3 (Homo sapiens) (UniProt Q14994); experiment: qHTS assay to identify small molecule antagonists of the constitutive androstane receptor (CAR) signaling pathway (AID 1224838); further: nearly all actives have a fitted effect of over 40% in size
Chain of Nuclear receptor subfamily 1 group I member 3 (Homo sapiens) (Q14994 whole entry, looked up): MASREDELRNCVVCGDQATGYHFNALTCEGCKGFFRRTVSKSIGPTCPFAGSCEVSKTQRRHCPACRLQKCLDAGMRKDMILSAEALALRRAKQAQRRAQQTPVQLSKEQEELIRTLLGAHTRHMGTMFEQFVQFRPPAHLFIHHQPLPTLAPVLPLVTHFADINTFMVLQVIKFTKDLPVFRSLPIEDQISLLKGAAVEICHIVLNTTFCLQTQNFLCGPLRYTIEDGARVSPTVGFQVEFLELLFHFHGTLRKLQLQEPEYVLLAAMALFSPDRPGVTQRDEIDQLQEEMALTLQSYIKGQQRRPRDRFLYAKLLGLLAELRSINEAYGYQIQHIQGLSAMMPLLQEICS
Method in brief: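 HepG2 cells stably carrying hCAR and a CYP2B6-2.2kb luciferase reporter, seeded 4 hrs before compound (15 concentrations). Stimulated with 50 nM CITCO for 24 hr at 37 C. ONE-Glo luminescence read after 30 min at room temperature.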

[10] = target: Nuclear receptor subfamily 1 group I member 3 (Homo sapiens) (UniProt Q14994); experiment: qHTS assay to identify small molecule agonists of the constitutive androstane receptor (CAR) signaling pathway (AID 1224839); further: nearly all actives have a fitted effect of over 15% in size
Method in brief: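 Stable hCAR/CYP2B6-2.2kb HepG2 line in DMEM with 10% FBS; compounds (15 concentrations) and 0.75 uM PK11195 final, 24 h at 37 C/5% CO2, then ONE-Glo luminescence after 30 min.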

[11] = qHTS assay to identify small molecule antagonists of the estrogen related receptor signaling pathway with the pleiotropic PPARgamma coactivator (PGC) from Tox21 10K library - cell viability counter screen (AID 1224840; active means well fitted cell-killing curve with a large enough effect in the repeat runs, not every such curve was filed as active; further: nearly all actives have a fitted effect of over 40% in size)
Method in brief: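 PGC/ERR cells (2,000/well) plated 6 h, then compound-treated for 17.5 h at 37 C. Viability measured by CellTiter-Fluor fluorescence after 30 min at 37 C, multiplexed with the pathway assay.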

[12] = qHTS assay to identify small molecule agonists of the hypoxia (HIF-1) signaling pathway - cell viability counter screen (AID 1224844; calls by dose curve; further: nearly all actives have a fitted effect of over 50% in size)
Method in brief: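 HRE-bla ME-180 cells, 2,000/well in 0.5% dialyzed FBS medium, treated 17 h at 37C with compounds. Viability read in the same wells as the bla reporter, by CellTiter-Glo luminescence after 30 min at room temperature.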

[13] = qHTS assay to identify small molecule agonists of H2AX (AID 1224845; active means well fitted activation curve with a large enough effect in the signal ratio in the repeat runs, not every such curve was filed as active; the % refers to the signal ratio)
Method in brief: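 Wild-type CHO-K1 cells plated overnight, then exposed 3 hr at 37C to compounds at 15 concentrations (0.76% DMSO). Lysed, then HTRF anti-pH2AX(S139)-cryptate/anti-H2AX-d2 detection after 24 hr at room temperature; emissions 665 and 620 nm.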

[14] = qHTS assay to identify small molecule agonists of H2AX - cell viability counter screen (AID 1224847; calls by dose curve; further: top concentration of the series differs between compounds; nearly all actives have a fitted effect of over 30% in size)
Method in brief: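 Viability of CHO-K1 (wild type) cells after 3 hr compound exposure was measured by CellTiter-Glo luminescence.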

[15] = target: Retinoic acid receptor RXR-alpha (Homo sapiens) (UniProt P19793); experiment: qHTS assay to identify small molecule agonists of the RXR signaling pathway (AID 1159527; calls by dose curve; further: nearly all actives have a fitted effect of over 35% in size)
Chain of Retinoic acid receptor RXR-alpha (Homo sapiens) (P19793 whole entry, looked up): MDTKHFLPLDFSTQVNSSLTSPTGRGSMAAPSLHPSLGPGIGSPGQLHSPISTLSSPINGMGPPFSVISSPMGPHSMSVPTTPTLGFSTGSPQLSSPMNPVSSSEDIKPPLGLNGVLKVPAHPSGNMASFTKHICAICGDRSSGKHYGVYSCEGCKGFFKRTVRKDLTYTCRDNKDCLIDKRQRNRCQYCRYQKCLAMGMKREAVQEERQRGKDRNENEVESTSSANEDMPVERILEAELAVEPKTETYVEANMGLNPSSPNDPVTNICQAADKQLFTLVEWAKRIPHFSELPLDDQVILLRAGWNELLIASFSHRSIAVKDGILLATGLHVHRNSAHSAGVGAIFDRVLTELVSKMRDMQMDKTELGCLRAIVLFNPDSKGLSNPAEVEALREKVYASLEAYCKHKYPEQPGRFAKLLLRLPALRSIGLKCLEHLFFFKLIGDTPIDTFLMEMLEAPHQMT
Method in brief: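 Reporter activation is measured as beta-lactamase activity via FRET substrate cleavage (emission 460/530 nm) in HEK 293T cells expressing an RXR-alpha-driven bla construct, following 16 hr compound exposure at 37 C.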

[16] = qHTS assay to identify small molecule antagonists of the estrogen related receptor signaling pathway with the pleiotropic PPARgamma coactivator (PGC) from Tox21 10K library (AID 1224841; call rule not given here; further: actives are mostly falling curves and most rising ones were filed inactive; nearly all actives have a fitted effect of over 50% in size)
Method in brief: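 PGC/ERR cell line, 2,000 cells/well, pre-incubated 6 hours at 37 C, then exposed to compounds for 18 hours at 37 C; luciferase read with One-Glo luminescence after 30 min at room temperature.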

[17] = qHTS assay to identify small molecule agonists of the estrogen related receptor signaling pathway with the pleiotropic PPARgamma coactivator (PGC) from Tox21 10K library (AID 1224842); further: nearly all actives have a fitted effect of over 15% in size
Method in brief: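 PGC/ERR reporter cells (NTP line) were seeded 2,000 per well, rested 6 h at 37 C/5% CO2, then pin-dosed with compounds in DMSO for 18 h at 37 C; luciferase read by One-Glo luminescence after 30 min at room temperature.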

[18] = qHTS assay to identify small molecule agonists of the hypoxia (HIF-1) signaling pathway (AID 1224846; active means well fitted activation curve with a large enough effect in the signal ratio in the repeat runs, not every such curve was filed as active; the % refers to the signal ratio)
Method in brief: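 HRE-bla ME-180 beta-lactamase reporter cells in medium with 0.5% dialyzed FBS, pre-incubated 5 h then exposed to compounds 17 h at 37C, 5% CO2; reporter induction read with CCF4-AM FRET substrate.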

[19] = qHTS assay to identify small molecule antagonists of the estrogen related receptor (ERR) signaling pathway from Tox21 library (AID 1224848); further: nearly all actives have a fitted effect of over 50% in size; further: potency means the concentration at half of the fitted maximal effect
Method in brief: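 Cells: ERR line, 2,000/well; 6 h preincubation 37 C/5% CO2. Cpd in DMSO via pin tool; 18 h, 37 C. ONE-Glo, 30 min RT, luminescence.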

[20] = target: Thyrotropin receptor (Homo sapiens) (UniProt P16473); experiment: qHTS assay to identify small molecule agonists of the thyroid stimulating hormone receptor (TSHR) signaling pathway (AID 1224843; calls by dose curve; further: nearly all actives have a fitted effect of over 45% in size)
Chain of Thyrotropin receptor (Homo sapiens) (P16473 whole entry, looked up): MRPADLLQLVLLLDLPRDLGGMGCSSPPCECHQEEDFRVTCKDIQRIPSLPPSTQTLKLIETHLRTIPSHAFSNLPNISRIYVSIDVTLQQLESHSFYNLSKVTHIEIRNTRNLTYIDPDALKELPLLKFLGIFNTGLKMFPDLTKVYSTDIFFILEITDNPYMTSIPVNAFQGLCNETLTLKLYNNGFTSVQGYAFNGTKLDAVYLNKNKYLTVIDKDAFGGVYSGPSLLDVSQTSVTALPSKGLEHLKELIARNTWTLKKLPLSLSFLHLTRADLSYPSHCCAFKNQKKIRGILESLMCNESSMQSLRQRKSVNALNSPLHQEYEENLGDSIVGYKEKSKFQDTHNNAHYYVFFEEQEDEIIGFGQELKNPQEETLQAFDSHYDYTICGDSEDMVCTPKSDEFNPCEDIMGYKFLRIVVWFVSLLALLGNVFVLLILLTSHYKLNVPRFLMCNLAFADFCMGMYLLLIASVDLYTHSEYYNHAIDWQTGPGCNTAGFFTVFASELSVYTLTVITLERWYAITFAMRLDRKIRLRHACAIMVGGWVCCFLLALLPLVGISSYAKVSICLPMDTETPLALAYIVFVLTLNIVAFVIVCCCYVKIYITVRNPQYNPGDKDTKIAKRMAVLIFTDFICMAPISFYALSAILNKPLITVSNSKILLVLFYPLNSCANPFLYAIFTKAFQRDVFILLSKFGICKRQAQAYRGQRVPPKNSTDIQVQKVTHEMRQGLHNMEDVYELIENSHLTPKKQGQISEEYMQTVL
Method in brief: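 TSHR-expressing HEK293 cells (800 per well) were exposed to compounds for 30 min at room temperature. cAMP was then detected by HTRF competition with cAMP-d2 and anti-cAMP cryptate, read after 1 h at room temperature. Fifteen concentrations, triplicate.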

Measured: Potency

O=C(O)c1ccccc1C(=O)Nc1ccc(S(=O)(=O)Nc2nccs2)cc1
inactive: [1] | [2] | [3] | [4] | [5] | [6] | [7] | [8] | [9] | [10] | [11] | [12] | [13] | [14]

Cc1ccccc1OCC1CO1 (stereo not given)
inactive: [15] | [1] | [3] | [4] | [6] | [8] | [11] | [16] | [17] | [13] | [18] | [14] | [19]

CCCCCC1CCCC(=O)O1 (stereo not given)
inactive: [15] | [1] | [3] | [4] | [5] | [6] | [7] | [8] | [10] | [11] | [16] | [17] | [20] | [12] | [13] | [18] | [14] | [19]

CCCO
inactive: [15] | [1] | [3] | [4] | [5] | [6] | [7] | [8] | [11] | [12] | [13] | [18] | [14]

Cc1nc2n(c(=O)c1CCN1CCC(C(=O)c3ccc(F)cc3)CC1)CCS2
inactive: [15] | [1] | [3] | [4] | [5] | [7] | [8] | [11] | [17] | [20] | [12] | [13] | [18] | [14]
active: [19] 11.9 µM

CCN(CCC#N)c1ccccc1
inactive: [15] | [1] | [3] | [4] | [5] | [6] | [7] | [8] | [9] | [11] | [20] | [12] | [13] | [18] | [14]

O=S(=O)(O)CCO
inactive: [15] | [1] | [3] | [4] | [5] | [6] | [7] | [8] | [11] | [20] | [12] | [13] | [18] | [14]

CC(=O)/C=C/c1ccco1
inactive: [15] | [1] | [3] | [4] | [5] | [6] | [7] | [8] | [11] | [16] | [17] | [20] | [12] | [13] | [18] | [14] | [19]

O=C(O)CCNC(=O)c1ccccc1
inactive: [15] | [1] | [3] | [4] | [5] | [6] | [7] | [8] | [11] | [16] | [17] | [20] | [12] | [13] | [14] | [19]
